# According to PubChem BioAssay:
# Test: calcein-AM signal in unstimulated myeloma cells – cell-based, calcein-AM fluorescence, 48 h, PK04 Diversity Set, profiling panel (AID 1166);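 note: cells grown under basal conditions without added stimulus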
# Conditions: RPMI8226 myeloma viability, higher = more signal
# Note: test concentration not given here.
row,SMILES,z-score
1,NC(=O)NCC#Cc1ccc2c(c1)[C@]1(C(=O)N2)[C@H](c2ccc(OCCO)cc2)N2[C@H](c3ccccc3)[C@H](c3ccccc3)OC(=O)[C@H]2[C@@H]1C(=O)N1CCCCCCC1,-1.31
2,O=C1C[C@@](C(=O)O)(c2ccc([N+](=O)[O-])cc2)[C@@H](c2ccc(CO)cc2)N1CC12CC3CC(CC(C3)C1)C2,-2.4
3,O=C1C[C@@](C(=O)NCc2ccccc2)(c2ccc([N+](=O)[O-])cc2)[C@@H](c2ccc(CO)cc2I)N1C1CCCCC1,-1.22
4,COc1cccc(C[C@H]2C[C@@H](CO[Si](C(C)C)(C(C)C)C(C)C)N3C(=O)[C@]4(C(C)=O)O[C@]23[C@H]2C(=O)N(C)C(=O)[C@H]24)c1,-4.26
5,COCC(=C=CC[C@@H](O)c1ccccc1OCCO)C[C@@H](O)COCc1ccccc1,0.801
6,COC(=O)C(CC#Cc1ccc2c(c1)[C@]1(C(=O)N2)[C@H](C(=O)N2CCc3cc(OC)c(OC)cc3C2)[C@H]2C(=O)O[C@H](c3ccccc3)[C@H](c3ccccc3)N2[C@@H]1c1ccc(O)cc1)C(=O)OC,-3.27
7,CN1C(=O)C2C=CC(C(O)COCc3ccccc3)N(Nc3ccccc3)C2C1=O (configuration not stated),0.192
8,Cc1ccccc1C(O)C1C=CC2C(=O)N(Cc3ccccc3)C(=O)C2N1n1cnnc1 (configuration not stated),0.0991

# Test: JC-1 mitochondrial signal, unstimulated HepG2 cells – cell-based, JC-1 fluorescence, 24 h, 100 nL compound, profiling panel (AID 1167)
# Conditions: HepG2 mitochondrial potential, higher = more signal
row,SMILES,z-score
1,Cc1cc(C)c(C(O)C2C=CC3C(=O)N(c4ccccc4)C(=O)C3N2Nc2ccccc2)c(C)c1 (configuration not stated),-1.21
2,O=C1O[C@H](c2ccccc2)[C@H](c2ccccc2)N2[C@H]1[C@@H](C(=O)N1CCN(c3ncccn3)CC1)[C@]1(C(=O)Nc3ccc(C#CCCO)cc31)[C@H]2c1ccc(OCCO)cc1,-0.838
3,O=C1CSC(c2cccc([N+](=O)[O-])c2)N1c1ccccc1 (configuration not stated),1.04
4,COC(=O)C(CC#Cc1ccc2c(c1)[C@]1(C(=O)N2)[C@H](c2ccc(O)cc2)N2[C@H](c3ccccc3)[C@H](c3ccccc3)OC(=O)[C@H]2[C@@H]1C(=O)O)C(=O)OC,-0.141
5,COCCCNC(=O)[C@@]1(Cc2ccccc2I)c2ccccc2C(=O)N(Cc2ccccc2Cl)[C@H]1c1ccc(CO)cc1,1.29
6,COC(=O)[C@]1(Cc2ccccc2CN=[N+]=[N-])N=C(c2ccc(OCCCO)cc2)O[C@@H]1c1ccccc1,-1.05
7,CN(C)CCCCCCNC(=O)[C@@H]1C[C@@H]2C(=O)NCC(=O)N2[C@@H]1c1ccc(O)cc1,-1.16
8,COC(=O)c1ccc(OC)c(/C=C\CC(CCc2ccccc2)OC(=O)c2ccncc2)c1 (configuration not stated),-1.28
9,CCOC(=O)C[C@H]1[C@H](OC(=O)Cc2ccc3c(c2)OCO3)[C@@H](NC(=O)c2ccccc2)c2cc(OCCCO)ccc2N1C(=O)c1ccc2ccccc2n1,1.12
10,CCCNC(=O)[C@@]1(Sc2ccc(C)cc2)CC(=O)N(Cc2ccccc2)[C@@H]1c1ccc(CO)cc1I,-0.901
11,CC1(C)[C@@H]2CC(C(O)C3C=CC4C(=O)N(c5ccccc5)C(=O)C4N3Nc3ccccc3F)=C[C@@H]1C2 (some centres not stated),-0.424
12,COc1ccc(C#Cc2ccc3c(c2)[C@]2(C(=O)N3)[C@H](C(N)=O)[C@H]3C(=O)O[C@H](c4ccccc4)[C@H](c4ccccc4)N3[C@@H]2c2ccc(O)cc2)cc1,-3.11
13,COc1ccc([Si](C)(C)[C@@H]2[C@@H](CCO)O[C@]3(C(=O)N(Cc4ccc(N5C(=O)c6ccccc6Oc6ccccc65)cc4)c4ccccc43)[C@H]2C)cc1,-0.42
14,NC(=O)NCC#Cc1ccc2c(c1)[C@]1(C(=O)N2)[C@H](c2ccc(O)cc2)N2[C@H](c3ccccc3)[C@H](c3ccccc3)OC(=O)[C@H]2[C@@H]1C(=O)NC[C@H](O)c1ccccc1,0.163
15,CO[C@H]1O[C@H](CO)[C@@H](OC(=O)c2ccc(Br)cc2)[C@@H]2OC(=O)[C@H](Cc3cccc(Br)c3)C/C=C/C[C@@H](Cc3cccc(Br)c3)C(=O)O[C@@H]12,-3.52
16,CO[C@H]1O[C@H](CO)[C@@H](OC(=O)Nc2cccc(F)c2)[C@H](OC(=O)Nc2ccc3c(c2)OCO3)[C@H]1OC(=O)Nc1ccc2c(c1)OCO2,-0.216
17,CC(C)C[C@H]1NC(=O)[C@H](C)NC(=O)[C@@]23C(=O)N[C@@H](Cc4ccccc4)C2[C@H](C)[C@@]2(C)O[C@H]2C3/C=C/C/C=C\CNC1=O (some centres not stated),-0.482
18,Cc1ccc(C(C)CC(O)C2C=CC3C(=O)N(Cc4ccccc4)C(=O)C3N2n2cnnc2)o1 (configuration not stated),-0.254
19,COCCCNC(=O)[C@@]1(Cc2ccccc2)COC(c2ccc(OCCCO)cc2)=N1,-1.11
